Bioassay records deposited in PubChem by National Center for Advancing Translational Sciences (NCATS).
Only some compounds are listed: those with a hit (about 10% of all), similar ones and a draw of the others.
Six1-Eya2 inh – inhibitors of human Six1/Eya2 interaction | AID 651725 | activity change, % (concentration not given with the values) | 0.56% of 360,000 active | AlphaScreen GST-Six1/His-Eya2 binding, biochemical; active compounds read low | Q15475+O00167; in the data active = activity change below about -65%; inconclusive = mostly about -30% to -63%; also: % is scaled to controls: 0 for no effect and ±100 for the full control effect
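Six1/Eya2 binding was read as AlphaScreen signal after compounds were pinned into GST-Six1 plus His-tagged Eya2 (5X stock 250/500 nM) in pH 8.0 Tris/NaCl/TCEP buffer, beads added, then incubated 1 h, 37 C, dark.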
JMJD2A Tudor inh – JMJD2A Tudor domain (human) inhibition | O75164 | AlphaScreen JMJD2A-Tudor / H3K4me3 peptide binding | Potency, µM (top dose mostly 114 µM), for the others: top-dose activity change, negative = inhibition, actives largely listed as inhibitors | 4.4% of 390,000 active | AID 504339; also: potency is read from the fitted curve at half-maximal effect; % is scaled to controls: 0 for no effect and ±100 for the full control effect; nearly all actives have a fitted effect of over 50% in size
HP1b binding inh – HP1-beta chromodomain-methylated histone interaction inhibition; AlphaScreen HP1-beta / biotin-H3K9me3 peptide binding; Potency, µM (doses to about 114 µM), without a hit: top-dose activity change, negative = inhibition, actives largely listed as inhibitors; 0.56% of 390,000 active; also: potency is read from the fitted curve at half-maximal effect; nearly all actives have a fitted effect of over 70% in size
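HP1-beta protein (50 nM final) preincubated 30 min at room temperature with biotinylated H3(1-18)K9me3 peptide (50 nM) in PBS pH 7.4, 0.01% Tween-20, then compound added for 30 min. AlphaScreen streptavidin donor/nickel chelate acceptor beads (10 ug/mL final), 30 min dark, luminescence read.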
CtBP-E1A blk – CtBP/E1A binding inhibition. AlphaScreen GST-E1A/His-CtBP binding, 1536-well; active compounds read low. activity change, % (no concentration beside the values). 0.49% of 340,000 active. AID 651724; in the data active = activity change below about -65%; inconclusive = mostly about -30% to -63%; also: % is scaled to controls: 0 for no effect and ±100 for the full control effect
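Homogeneous bead-based format: GST-tagged E1A captured on glutathione donor beads, His-tagged CtBP on nickel acceptor beads; compounds precede bead addition by 2 h at 37 °C.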
BAZ2B block – blocks human BAZ2B; Q9UIF8; AlphaScreen BAZ2B-H3K14Ac peptide displacement; Potency, µM (series often up to 114 µM), without a hit: top-dose activity change, negative = inhibition, hits mostly inhibitors; 4.4% of 360,000 active; also: potency is read from the fitted curve at half-maximal effect; % is scaled to controls: 0 for no effect and ±100 for the full control effect; nearly all actives have a fitted effect of over 60% in size
Target sequence (Q9UIF8 whole entry, looked up): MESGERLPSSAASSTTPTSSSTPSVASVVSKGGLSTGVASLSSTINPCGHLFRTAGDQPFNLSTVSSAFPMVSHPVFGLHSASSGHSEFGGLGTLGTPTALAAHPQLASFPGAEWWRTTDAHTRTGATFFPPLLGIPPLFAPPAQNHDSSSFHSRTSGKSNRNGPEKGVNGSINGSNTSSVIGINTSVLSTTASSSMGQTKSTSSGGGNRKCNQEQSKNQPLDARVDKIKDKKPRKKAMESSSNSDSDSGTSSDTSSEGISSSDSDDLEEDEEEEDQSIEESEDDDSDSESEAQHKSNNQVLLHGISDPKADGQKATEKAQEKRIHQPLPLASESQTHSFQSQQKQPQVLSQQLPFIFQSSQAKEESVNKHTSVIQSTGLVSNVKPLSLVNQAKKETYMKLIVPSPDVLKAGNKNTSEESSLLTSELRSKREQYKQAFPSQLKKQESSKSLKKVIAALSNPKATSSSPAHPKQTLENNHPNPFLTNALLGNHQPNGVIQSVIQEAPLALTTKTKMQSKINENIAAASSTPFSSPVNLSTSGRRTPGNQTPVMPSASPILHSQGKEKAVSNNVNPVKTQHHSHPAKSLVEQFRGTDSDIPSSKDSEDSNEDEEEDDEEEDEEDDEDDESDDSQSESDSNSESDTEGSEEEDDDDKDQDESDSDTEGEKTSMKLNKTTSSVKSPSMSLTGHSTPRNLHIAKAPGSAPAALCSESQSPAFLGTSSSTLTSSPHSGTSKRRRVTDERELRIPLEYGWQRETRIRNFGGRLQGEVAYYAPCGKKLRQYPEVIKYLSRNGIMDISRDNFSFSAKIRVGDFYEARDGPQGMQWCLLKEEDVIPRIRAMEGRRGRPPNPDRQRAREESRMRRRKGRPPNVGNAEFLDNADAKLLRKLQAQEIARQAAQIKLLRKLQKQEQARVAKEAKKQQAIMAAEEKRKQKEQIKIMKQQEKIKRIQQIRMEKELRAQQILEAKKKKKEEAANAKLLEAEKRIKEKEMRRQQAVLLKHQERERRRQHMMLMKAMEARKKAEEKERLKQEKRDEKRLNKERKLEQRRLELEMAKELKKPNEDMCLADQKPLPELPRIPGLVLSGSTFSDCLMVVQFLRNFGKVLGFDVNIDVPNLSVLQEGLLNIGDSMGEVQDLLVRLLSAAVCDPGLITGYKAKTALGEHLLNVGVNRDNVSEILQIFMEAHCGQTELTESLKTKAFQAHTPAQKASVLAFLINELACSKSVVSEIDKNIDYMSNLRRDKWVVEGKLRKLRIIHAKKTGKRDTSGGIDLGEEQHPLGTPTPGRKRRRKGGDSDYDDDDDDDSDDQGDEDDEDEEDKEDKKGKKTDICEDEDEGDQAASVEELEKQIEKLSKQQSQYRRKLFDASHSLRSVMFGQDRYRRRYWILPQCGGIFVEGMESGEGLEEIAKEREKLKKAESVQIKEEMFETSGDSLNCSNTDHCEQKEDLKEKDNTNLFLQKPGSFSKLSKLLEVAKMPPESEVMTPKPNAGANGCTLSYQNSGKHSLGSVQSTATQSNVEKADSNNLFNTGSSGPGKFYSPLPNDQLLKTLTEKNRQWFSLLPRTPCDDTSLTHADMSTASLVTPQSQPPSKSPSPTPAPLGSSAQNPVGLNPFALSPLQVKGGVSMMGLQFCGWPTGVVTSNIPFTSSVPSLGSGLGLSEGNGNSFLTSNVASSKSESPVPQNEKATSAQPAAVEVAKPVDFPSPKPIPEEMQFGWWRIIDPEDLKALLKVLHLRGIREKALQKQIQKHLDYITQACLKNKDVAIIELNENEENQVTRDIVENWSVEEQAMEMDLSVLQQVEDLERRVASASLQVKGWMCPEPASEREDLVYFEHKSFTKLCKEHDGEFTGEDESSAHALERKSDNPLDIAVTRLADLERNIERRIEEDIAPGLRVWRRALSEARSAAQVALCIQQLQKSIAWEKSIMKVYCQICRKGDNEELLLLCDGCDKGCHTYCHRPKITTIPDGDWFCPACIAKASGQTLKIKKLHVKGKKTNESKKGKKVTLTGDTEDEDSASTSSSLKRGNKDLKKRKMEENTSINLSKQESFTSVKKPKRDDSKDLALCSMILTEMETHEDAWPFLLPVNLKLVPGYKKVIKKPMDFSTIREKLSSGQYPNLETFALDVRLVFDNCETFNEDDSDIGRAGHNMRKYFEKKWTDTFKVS
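AlphaScreen displacement: compounds (up to 110uM) incubated 30 min at room temperature with a preformed 50 nM BAZ2B/50 nM biotinylated H3K14Ac peptide complex in PBS pH 7.4 with Tween-20. Donor and acceptor beads at 10 ug/mL final added, 20 min light-protected before reading.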
G9a block – blocks human histone lysine methyltransferase G9a. Q96KQ7. G9a H3K9 monomethylation, AlphaScreen, 2 h. Potency, µM (highest dose often 102 µM), without a hit: at the highest dose activity, negative = inhibition, hits mostly inhibitors. 8.8% of 350,000 active. AID 504332; also: potency is read from the fitted curve at half-maximal effect; % is scaled to controls: 0 for no effect and ±100 for the full control effect; nearly all actives have a fitted effect of over 75% in size
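Quantitative HTS format: methyltransferase activity on a biotin-tagged H3K9 peptide is measured by AlphaScreen, using a rabbit anti-monomethyl-H3K9 antibody with streptavidin donor and anti-IgG acceptor beads. Final levels are 20 nM enzyme, 500 nM peptide, 20 uM SAM; 2 h RT.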
* hit, by the source's call; u = inconclusive; x = not tested or not shown; ! = a repeat was not active; [ ] = remark or other dose. Unless noted, calls follow the shape of the dose curve; as a rule, active = well fitted inhibition curve with a large enough effect; inconclusive = small, poorly fitted or top-dose-only effect; inactive = no such curve, though single readings can be large or run the other way.

SMILES | Six1-Eya2 inh | JMJD2A Tudor inh | HP1b binding inh | CtBP-E1A blk | BAZ2B block | G9a block
Cc1ccc2c(c1)C(=O)CC1(CCC(C(C)(C)C)CC1)O2 (configuration not stated) | 8.8 | 14.1% | 69.0% | x | 42.3% | 89.3%[59 µM]
O=C(O)c1cccc2nc3ccccc3nc12 | -0.2 | -8.8% | 41.5% | 3.0 | -31.2% | 39.8µM*
CCOc1cc(/C=C2/C(=O)NC(=O)N(c3ccc(CC)cc3)C2=O)ccc1OC(=O)c1cccs1 | -13.5 | 79.4µM* | 12.5% | 24.2 | 50.1µM* | 29.4%[0.501 µM]
CCOc1cc2[nH]c(=O)n(CCCC(=O)N3CCN(c4cccc(Cl)c4)CC3)c(=O)c2cc1OCC | x | u | -8.0% | x | -21.7% | -3.6%[59 µM]
Cc1ccc2nc(N3CCN(C)CC3)[nH]c2c1 | 9.3 | -21.7% | 21.6% | 2.3 | -9.0% | -13.2%[12.7 µM]
O=C1NC(=O)N(Cc2ccco2)C(=O)/C1=C/C=C/c1ccco1 | u | 35.5µM* | 11.2µM* | -5.5 | 31.6µM* | -175.1%[59 µM]
Cc1oc(-c2ccccc2)nc1CN1C(=O)CN=C(c2ccccc2)c2ccccc21 | 0.0 | u | -0.7% | -0.5 | u | u
O=C(O)CSCC(=O)N(Cc1ccccc1)c1nc(-c2ccccc2)c(-c2ccccc2)s1 | -15.8 | 56.2µM* | -22.0% | -18.0 | 50.1µM* | u
CC(C)(C)C1CCc2onc(C(=O)O)c2C1 (configuration not stated) | 2.0 | -4.9% | 42.4% | 5.6 | -19.1% | 0.3%
COc1ccc(-c2c3c(=O)n(C)c(=O)n(C)c3c3n2-c2ccccc2NC3c2ccccc2OC)cc1 (configuration not stated) | x | -12.6% | 28.2% | x | -5.4% | u
COc1ccc(N2C(=O)/C(=C/c3ccc(C)o3)C(=O)NC2=S)cc1 | -20.2 | 31.6µM* | -14.7% | -12.7 | 44.7µM* | 10µM*
CCOC(=O)C1(CCOc2ccccc2)CCN(Cc2cccc(O)c2)CC1 | -4.1 | -35.6% | 19.4% | -3.8 | -4.6% | 17.6%
Clc1ccccc1CN1CCN(c2cccc3[nH]ccc23)CC1 | -19.5 | u | u | -11.0 | 39.8µM* | 28.2µM*
Oc1ccc2c3c1O[C@H]1c4[nH]c5c(c4C[C@@]4(O)[C@@H](C2)N(CC2CC2)CC[C@]314)C[C@@]1(O)[C@H]2Cc3ccc(O)c4c3[C@@]1(CCN2CC1CC1)[C@H]5O4 | x | x | x | x | x | 14.1µM*
COc1ccccc1N1CCN(Cc2ccccc2Cl)CC1 | -1.0 | 3.16µM* | -45.2% | 6.5 | 35.5µM* | 14.1µM*
CCCN1CCc2cccc3c2[C@H]1Cc1ccc(O)c(O)c1-3 | -14.5 | 22.4µM* | 15.8µM* | -8.5 | x | 1.68µM*
COC12C(COC(N)=O)C3=C(C(=O)C(C)=C(N)C3=O)N1CC1C2N1C (configuration not stated) | -7.3 | u | 30.8% | -0.7 | -33.0% | 50.1µM*
COc1ccc(CNCCc2ccc3c(c2)OCO3)cc1Br | -9.9 | 17.8µM* | -14.9% | x | 50.1µM* | 5.01µM*
Cn1c(O)c(C(c2ccncc2)c2c(O)n(C)c(=S)n(C)c2=O)c(=O)n(C)c1=S | -68.2* | -35.9% | 25.9% | u | -2.5% | u
CC(C)C1(C)N=C(c2ncccc2C(=O)O)NC1=O (configuration not stated) | -11.0 | 22.4µM* | -3.4% | 7.6 | 28.2µM* | 31.6µM*
COc1ccc2[nH]cc(CCN)c2c1 | -13.4 | 50.1µM* | -30.9% | -13.1 | u | 9.3%[59 µM]
Cc1ccc(NC(=O)N(Cc2ccc3c(c2)OCO3)C2CCN(Cc3ccccc3)CC2)cc1Cl | x | u | -1.1% | x | -38.9% | u
CCCCC1(CCCC)C(=O)NC(=Nc2cccc(C)c2)NC1=O | -14.7 | -7.1% | 22.8% | -3.0 | 17.6% | u
O=C1NC(=O)C(=Cc2ccc(-c3ccc(S(=O)(=O)N4CCOCC4)cc3)o2)C(=O)N1 | -1.6 | -22.1% | 45.3% | 4.6 | -5.0% | 7.08µM*
O=C(N/N=C/c1c(O)n(Cc2ccc(F)cc2)c(=O)[nH]c1=O)c1ccccc1 | -73.7* | u | 40.8% | -80.6* | 79.4µM* | 0.9%
SMILES | Six1-Eya2 inh | JMJD2A Tudor inh | HP1b binding inh | CtBP-E1A blk | BAZ2B block | G9a block
CN(C)C(=O)Oc1ccnc2cc(Cl)ccc12 | 8.5 | -3.2% | -1.8% | 2.1 | -12.3% | 1.7%
O=c1[nH]c(O)c(/C=C2/C=CC(c3cc(Cl)ccc3Cl)=N2)c(=O)[nH]1 | 8.9 | u | 27.7% | 6.1 | u | 50.1µM*
O=C(O)c1ccccc1C(=O)O | 26.6 | -11.7% | 97.0% | 2.6 | u | 1.0%[0.501 µM]
COc1cc(N)ccc1Cc1ccc(N)cc1OC | -5.9 | 79.4µM* | -13.8% | -3.9 | x | -20.5%[59 µM]
CCOc1ccc(CN(CCc2ccc3c(c2)OCO3)Cc2cc(OC)ccc2O)cc1 | x | 22.4µM* | u | x | u | 3.16µM*
O=C(N/N=C/c1c(O)n(Cc2ccccc2)c(=O)[nH]c1=O)c1ccncc1 | -71.8* | u | 18.2% | u | 50.1µM* | -37.4%
O=C1NC(=O)N(c2ccccc2)C(=O)/C1=C/c1ccoc1 | -14.5 | -14.0% | 23.3% | 0.2 | u | 39.8µM*
CCC1(c2ccccc2)C(=O)NC(=O)N(C(=O)c2ccccc2)C1=O (configuration not stated) | x | x | x | x | x | -1.2%[12.7 µM]
CN1C(=O)/C(=C\c2ccc(N3CCCCC3)o2)C(=O)NC1=S | 6.6 | -21.4% | -3.0% | 3.9 | -24.5% | 31.6µM*
COc1cccc(C(=O)Nc2ccc3nc(SCC(=O)N(C)c4ccccc4)sc3c2)c1 | x | -18.5% | 48.7% | x | -23.1% | -26.4%[59 µM]
CNc1ccc(C(=O)CC(O)CCC(C)C2OC(=O)CC(O)CC(=O)CC(O)CC(O)CC(O)CC(O)CC3(O)CC(O)C(C(=O)OC)C(CC(O[C@@H]4OC(C)C(O)C(N)C4O)/C=C/C=C/C=C/C=C/C=C/C=C/C=C/C2C)O3)cc1 (some centres not stated) | x | x | x | x | x | 7.3%[2.33 µM]
C/C(CC(c1ccccc1)c1c(O)c2ccccc2oc1=O)=N\Nc1ccc([N+](=O)[O-])cc1[N+](=O)[O-] (configuration not stated) | u | 35.5µM* | u | -28.9 | 35.5µM* | 14.1µM*
CC12CCC3C4CCC(=O)C(O)=C4CCC3C1CCC2OC(=O)CCC1CCCC1 (configuration not stated) | x | x | x | x | x | 7.1%[12.7 µM]
COc1cccc(CNCCc2ccccc2)c1OC | 3.1 | -12.1% | 8.2% | 16.3 | -11.1% | 4.9%
COc1ccc(OC)c([C@H](O)[C@H](C)N)c1 | x | x | x | x | x | 19.1%[21.5 µM]
COc1ccc(OCC#CCN2CCC(C)CC2)cc1 | -13.4 | -31.9% | 35.5µM* | -24.7 | 28.2µM* | 8.91µM*
c1ccc(CN2CCCC3(CCNCC3)C2)cc1 | x | x | x | x | x | -0.9%[12.7 µM]
O=C(NC1C(=O)NNC1c1ccc(Cl)cc1)c1ccc(F)cc1 (configuration not stated) | 2.9 | -26.5% | 7.5% | x | -14.1% | u
Cc1cc2c(cc(C(=O)N3CCC(C(=O)NC4CCCC4)CC3)n2Cc2c(F)cccc2Cl)o1 | 3.3 | u | 0.7% | 2.2 | u | -137.5%[59 µM]
C[N+]1(CC(O)c2ccccc2)CCCCCC1 (configuration not stated) | 7.8 | -4.0% | 8.9% | x | 79.4µM* | 50.1µM*
Oc1c(Br)cc(Br)cc1CN1CCN(Cc2ccccc2)CC1 | u | 20µM* | -8.8% | -25.5 | 79.4µM* | 44.7µM*
Cc1nc(N)sc1CCN | x | x | x | x | x | 34.5%[59 µM]
CC(C)c1cccc(C(C)C)c1OC(=O)NC(=O)c1c(F)cccc1F | -0.9 | -20.2% | 45.3% | -10.3 | 1.9% | 14.9%[12.7 µM]
COc1ccc(/C=C2\C(=O)NC(=O)N(Cc3ccccc3)C2=O)c(OC)c1OC | -0.7 | -14.5% | 17.2% | x | -15.8% | x
